From PubChem
Hits are enriched below; roughly 2.6% of the tested compounds scored in any of these assays.
TLR4-MyD88 inh – blocks binding of human TLR4 to MyD88. O00206. Cell-based TLR4-MyD88 binding inhibition assay. inhibition, % at 10 µM. 16,000 compounds, 0.06% hits; in the data active = inhibition above about 45%
OPRK1 antag MB – OPRK1 (human) antagonism, Maybridge screen | inhibition, % at 9 µM | P41145 | OPRK1 cells, antagonist mode, fluorescence readout | AID 652031 | 16,000 compounds, 0.4% hits; in the data active = inhibition above about 50%
S1P1 ag – activates the human S1P1 receptor | P21453 | S1P1 agonist cell-based reporter assay | activation, % at 4.5 µM | 16,000 compounds, 1.5% hits; in the data active = activation above about 80%
rat GALR2 agon – activates the rat galanin receptor 2 | cell-based GALR2 agonist screen | activation, % at 10 µM | 16,000 compounds, 0.5% hits | AID 833; in the data active = activation above about 15%
Large screens that a line does not name were inactive.

O=[N+]([O-])c1ccc(CS(=O)(=O)C(Cl)(Cl)Cl)o1	S1P1 ag 96
COc1cccc(/C=C/[N+](=O)[O-])c1OC	none
